The panel holds about 79,000 compounds, 15% with a hit somewhere; the sample as a whole holds those more often. No stated cut-off is given here; in the data, active means growth inhibition above about 70%; inactive means the rest.
Legend:
[1] = NCI Yeast Anticancer Drug Screen. Data for the rad50 strain (AID 155);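 further: 0% = growth of vehicle-only cultures of the same strain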; conditions: S. cerevisiae rad50 strain growth inhibition; at 50.0 µM; active compounds read high
Method in brief: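 Growth of the mutant yeast was measured after compound exposure and referenced to vehicle-treated cultures.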

[2] = NCI Yeast Anticancer Drug Screen. Data for the mec2-1 strain (AID 157); conditions: S. cerevisiae mec2-1 strain, at 50.0 µM, active compounds read high
Method in brief: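 Using mec2-1 yeast: add compound, measure growth, express inhibition versus vehicle-treated cultures.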

[3] = NCI Yeast Anticancer Drug Screen. Data for the sgs1 mgt1 strain (AID 161);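 further: 0% = growth of cultures given vehicle only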; conditions: S. cerevisiae sgs1 mgt1 strain, at 50.0 µM, active compounds read high
Method in brief: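 Compounds are added to genetically altered yeast, and growth is compared with cultures given vehicle alone to give percent inhibition.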

[4] = NCI Yeast Anticancer Drug Screen. Data for the cln2 rad14 strain (AID 165);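 further: 0% = growth equal to vehicle treated cultures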; conditions: S. cerevisiae cln2 rad14 strain, at 50.0 µM, active compounds read high
Method in brief: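 Yeast strain cln2 rad14, bearing defects in cell cycle control and DNA repair, serves as the test system; values reflect growth inhibition compared with vehicle.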

[5] = NCI Yeast Anticancer Drug Screen. Data for the bub3 strain (AID 167); conditions: S. cerevisiae bub3 mutant strain, at 50.0 µM, active compounds read high
Method in brief: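 Whole-cell yeast assay. The mutant strain was incubated with compounds, and growth inhibition was determined by comparison with vehicle-treated cells.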

[6] = NCI Yeast Anticancer Drug Screen. Data for the mlh1 rad18 strain (AID 175); conditions: S. cerevisiae mlh1 rad18 strain growth inhibition; at 50.0 µM; active compounds read high
Method in brief: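 Steps: expose repair-defective yeast to compound; measure growth; express inhibition against vehicle-treated controls.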

Measured: growth inhibition

ClCCCCOC1CCCCO1 (configuration not stated)
inactive: [1] -4.6% | [2] 5.35% | [3] 4.9% | [4] 2.7% | [5] -12.7% | [6] -29.8%

CCCCCNN
inactive: [1] 0.95% | [2] -4.6% | [3] -8.5% | [4] 9.55% | [5] -6.75% | [6] 26.6%

CCC(=O)C1C(=O)CC(=O)C(C)C1c1ccccc1OC (configuration not stated)
inactive: [1] -14.8% | [2] -6.6% | [3] 4.5% | [4] 38.5% | [5] 27.8% | [6] 10.4%

Cc1cc(Br)cc(C)c1NC(=O)C(=O)Nn1c(=S)[nH]c2ccccc2c1=O
inactive: [1] -8.55% | [2] -16.1% | [3] -6.15% | [4] 12.8% | [5] -8.2% | [6] 1.3%

CCn1c(C)cc(=NC(=O)c2ccccc2O)n1-c1ccccc1
inactive: [1] 4.45% | [2] 9.8% | [3] 25.6% | [4] 11.5% | [5] 21% | [6] 16.7%

CCCCCCCCCCCCCCCCCCSCCCCCCCCCCCCCCCCCC
inactive: [1] 25.1% | [2] 2.75% | [3] -16.9% | [4] -20.4% | [5] -2.55% | [6] -17.6%

Cc1nc2c(sc(=S)n2-c2ccccc2)c2nc3ccccc3n12
inactive: [1] -9.35% | [2] -15.7% | [3] 7.7% | [4] -1.2% | [5] -2.55% | [6] -20.6%

Cc1ccc(NC(=O)NCc2ccncc2)cc1NC(=O)NCc1ccncc1
inactive: [1] 13% | [2] 15% | [3] 20.8% | [4] 20.2% | [5] 30.9% | [6] 24.8%

O=NNc1ccc(SSc2ccc(NN=O)cc2)cc1
inactive: [1] 39.8% | [2] 9.5% | [3] 22.9% | [4] 44.9% | [5] 8.05% | [6] 31.1%

Nc1ccccc1SC1CCCCC1O (configuration not stated)
inactive: [1] -4.9% | [2] 2.2% | [3] -5.3% | [4] -8.2% | [5] 3.75% | [6] -7.15%

CCCNC(=O)N1C(=O)c2ccccc2S1(=O)=O
inactive: [1] -26.8% | [2] -7.2% | [3] 7.85% | [4] -26.1% | [5] -14.1% | [6] -22.6%

CC1CN(c2ccc(Cl)cc2)CC(C)(C)OC(=O)O1 (configuration not stated)
inactive: [1] -12.2% | [2] -16.1% | [3] -10.6% | [4] 0.2% | [5] 5.45% | [6] -2.5%

Nc1nc(N)nc(-c2ccc([N+](=O)[O-])o2)n1
inactive: [1] 41.8% | [2] 10.8% | [3] 29.9% | [4] 20.8% | [5] 12.2% | [6] 41.6%

COc1ccc(C(CCl)(CCl)c2ccc(OC)cc2)cc1
inactive: [1] 11.8% | [2] -40% | [3] 4.35% | [4] 15.3% | [5] 31.6% | [6] -9.9%

O=C1CSC(/C(=C/c2ccccc2)c2nc3ccccc3[nH]2)=N1
inactive: [1] 6.65% | [2] -1.75% | [3] 0.15% | [4] 16.2% | [5] -1.6% | [6] -0.25%

CN(C)C1=c2c(=O)n(C)c(=O)n(C)c2=NC2C=CC=CN12 (configuration not stated)
inactive: [1] 10.8% | [2] 13.6% | [3] 17.4% | [4] 4.15% | [5] 15% | [6] 22.6%

COC1(OC)N=C(N)C2(C#N)C(C)CC(=O)N(N(C)C)C12C#N (configuration not stated)
inactive: [1] 7.15% | [2] 6.1% | [3] -27.4% | [4] -2.7% | [5] -37.4% | [6] -34.9%

CCOc1cc2ccc3c4cc(OC)c(OC)cc4cnc3c2cc1OCC
inactive: [1] -16.9% | [2] -17.4% | [3] -12.7% | [4] -0.4% | [5] -9.4% | [6] -18.9%

COc1ccc(C2Oc3cc(OC)c(OC)cc3C2CCl)cc1OC (configuration not stated)
inactive: [1] -20.1% | [2] 1.85% | [3] -46.8% | [4] -0.4% | [5] -26.9% | [6] -35.2%

O=C(O)CN(CCCCN(CC(=O)O)CC(=O)O)CC(=O)O
inactive: [1] -6.8% | [2] -15.8% | [3] 9.3% | [4] -66.5% | [5] 16.4% | [6] -21.2%

O=S1(=O)OCCOS(=O)(=O)C1(F)Br
inactive: [1] -38.4% | [2] -4.7% | [3] -19.6% | [4] -8% | [5] -20.6% | [6] -29.8%

Cc1ccc(NC(=O)C(=O)C(C#N)c2nc(-c3ccc(-c4ccccc4)cc3)cs2)c(C)c1 (configuration not stated)
inactive: [1] 8% | [2] -2.75% | [3] 19.4% | [4] 28.4% | [5] 4.75% | [6] -10.1%

O=C(CN1CCC(O)(c2ccccc2)CC1)N1CCN(/C=C/c2ccccc2)CC1
inactive: [1] -4% | [2] -0.45% | [3] -3.75% | [4] -10.6% | [5] -0.1% | [6] 10.8%

Cc1cc2nc(NN)[nH]c2cc1C
inactive: [1] 5.15% | [2] 7.15% | [3] -17.5% | [4] -10% | [5] -26.4% | [6] 22.1%

O=c1[nH]c2ccc([N+](=O)[O-])cc2nc1/C=C(\O)c1ccccc1
inactive: [1] -9.85% | [2] 14.3% | [3] -24.4% | [4] -31.1% | [5] 3.75% | [6] -46.5%

CC[Si](C)(C)COC(N)=O
inactive: [1] -23.2% | [2] 8.1% | [3] -12.4% | [4] -1.55% | [5] -4.15% | [6] -37%

O=[N+]([O-])c1cc(Br)ccc1N1CCCCC1
inactive: [1] -3.15% | [2] -3.55% | [3] 2.25% | [4] -18.1% | [5] 17.9% | [6] -20.8%

CCN(CC)CCOC(=O)c1c(C)c(C)cc(C)c1C
inactive: [1] -17.4% | [2] -5.45% | [3] -6.45% | [4] -29.5% | [5] -8.3% | [6] -7.7%

CC(=O)Nc1ccc(Nc2nc(=O)[nH]c(=O)[nH]2)cc1
inactive: [1] -3.2% | [2] -12.6% | [3] 13.1% | [4] -0.55% | [5] -1.6% | [6] -32.6%

CCOC(=O)c1ccc2c(c1)CCC(C)(C)O2
inactive: [1] -5.55% | [2] -4.8% | [3] 7.3% | [4] -13.9% | [5] 11.5% | [6] -7.15%

O=C1CN(c2ccc(Cl)cc2)C(=O)CN1CCN1CC(=O)N(c2ccc(Cl)cc2)CC1=O
inactive: [1] -43.5% | [2] -10.3% | [3] -3.25% | [4] 10.6% | [5] -39.6% | [6] -23.6%

O=NSC(c1ccccc1)(c1ccccc1)c1ccccc1
inactive: [1] 1.65% | [2] -24.2% | [3] 1.6% | [4] -28.1% | [5] -9.25% | [6] 0%

O=C(NCCCNCCCCNCCCNC(=O)C(F)(F)F)C(F)(F)F
inactive: [1] 5.05% | [2] -0.9% | [3] 6.6% | [4] -8.45% | [5] 4.25% | [6] 3.3%

COc1cc(NCc2ccc3c(c2)OCO3)c([N+](=O)[O-])cc1OC
inactive: [1] 5.15% | [2] 11.3% | [3] 6.6% | [4] -8.6% | [5] 4.3% | [6] -15.7%

NC(=S)N/N=C1/CCCC/C1=N/O
inactive: [1] 46.1% | [2] 33.1% | [3] 36.2% | [4] -0.15% | [5] 25.2% | [6] -6.35%

COC(=O)c1nc(=S)[nH]c(C(=O)OC)c1C(=O)c1ccc(C)cc1
inactive: [1] -3.7% | [2] -7.15% | [3] 5.75% | [4] -14% | [5] 10.6% | [6] 21.4%

Cc1cccc(NC(=O)CSc2nnc(-c3ccc(N=Cc4ccc(Cl)cc4)cc3)o2)c1
inactive: [1] 6.3% | [2] -24.1% | [3] 9.25% | [4] -42.5% | [5] 6.8% | [6] 14.7%
